# TROY NFkB inh: blocks TROY-dependent signaling in reporter cells; Q293 LMP1-TROYcd NF-kB luciferase reporter, 4 h; inhibition, % at 10 µM; 0.98% of 360,000 active;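 active = compounds whose plate-normalised and pattern-corrected inhibition of the luciferase reporter signal at the single screening dose is 50% or more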
# HIF-2a inh: inhibitors of HIF-2a | 786-0 RCC cells HIF-2a reporter, luciferase luminescence, overnight | 0.72% of 360,000 active | AID 624352 | inhibition, % at 18.8 µM;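 active = inhibition of the luminescence signal of 40% or more relative to plate controls, in a single-dose primary screen at 18.75 µM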
# HSP90 refold inh: inhibitors of HSP90 luciferase refolding in rabbit reticulocyte lysate; luciferase refolding luminescence, 3 h; inhibition, % at 5.6 µM; 0.91% of 290,000 active;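 active = inhibition above the screen-wide mean plus 3 SD, computed separately per campaign, cut at about 16% in these data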;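 note: 0% = DMSO wells and 100% = 60 µM geldanamycin wells; inhibitors lower the luminescence because luciferase stays unfolded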
# TWEAK-Fn14 inh: inhibitors of TWEAK-Fn14 interaction signaling; inhibition, % at 10 µM; 2% of 360,000 active; TWEAK-stimulated Fn14 reporter cells, luciferase luminescence, 8 h; AID 1159606; in the data active = inhibition above about 50%
# aSyn UTR inh: MLPCN primary screen, SNCA 5' untranslated region; alpha-synuclein 5'UTR reporter, inhibitor activity; inhibition, % (tested at 7.5 µM); 0.82% of 300,000 active; in the data active = inhibition above about 60%; inconclusive = no clear call, values can overlap the other calls;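 note: H4 neuroglioblastoma cells stably carrying SNCA 5'UTR luciferase fusion; 0% = DMSO wells and 100% = positive control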
# TRAIL sens C8: caspase-8 TRAIL sensitization; NB7+C8 cells + TRAIL, ATPlite viability luminescence; inhibition (viability loss, TRAIL sensitization), % at 10 µM; 1% of 360,000 active; AID 624354;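 active = compounds causing at least 50% loss of cell viability in the single-dose screen, relative to plate controls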
# Mdm2 MdmX conf: confirmation of inhibitors of human Mdm2/MdmX interaction, set 2. inhibition, % at 8 µM. SaOS-2 split-luciferase Mdm2/MdmX complementation, luminescence. 99% of 740 active. shares compounds with HIF-2a inh;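 active = mean inhibition of the luminescence signal across two replicates at or above 26 percent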
# Target sequence (O15151 whole entry, looked up): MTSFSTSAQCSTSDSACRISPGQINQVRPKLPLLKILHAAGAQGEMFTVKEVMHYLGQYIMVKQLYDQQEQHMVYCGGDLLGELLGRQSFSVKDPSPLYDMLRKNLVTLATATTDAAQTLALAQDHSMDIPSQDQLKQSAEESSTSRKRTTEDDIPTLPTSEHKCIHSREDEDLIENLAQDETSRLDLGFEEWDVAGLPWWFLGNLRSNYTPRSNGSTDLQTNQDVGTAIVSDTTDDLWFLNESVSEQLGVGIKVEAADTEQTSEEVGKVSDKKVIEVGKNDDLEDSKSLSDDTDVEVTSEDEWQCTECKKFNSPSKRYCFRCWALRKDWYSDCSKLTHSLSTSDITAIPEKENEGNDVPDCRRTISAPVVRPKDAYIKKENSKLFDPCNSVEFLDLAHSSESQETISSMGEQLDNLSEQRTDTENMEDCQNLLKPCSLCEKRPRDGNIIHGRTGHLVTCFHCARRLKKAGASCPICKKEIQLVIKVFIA
# Target sequence (Q00987 whole entry, looked up): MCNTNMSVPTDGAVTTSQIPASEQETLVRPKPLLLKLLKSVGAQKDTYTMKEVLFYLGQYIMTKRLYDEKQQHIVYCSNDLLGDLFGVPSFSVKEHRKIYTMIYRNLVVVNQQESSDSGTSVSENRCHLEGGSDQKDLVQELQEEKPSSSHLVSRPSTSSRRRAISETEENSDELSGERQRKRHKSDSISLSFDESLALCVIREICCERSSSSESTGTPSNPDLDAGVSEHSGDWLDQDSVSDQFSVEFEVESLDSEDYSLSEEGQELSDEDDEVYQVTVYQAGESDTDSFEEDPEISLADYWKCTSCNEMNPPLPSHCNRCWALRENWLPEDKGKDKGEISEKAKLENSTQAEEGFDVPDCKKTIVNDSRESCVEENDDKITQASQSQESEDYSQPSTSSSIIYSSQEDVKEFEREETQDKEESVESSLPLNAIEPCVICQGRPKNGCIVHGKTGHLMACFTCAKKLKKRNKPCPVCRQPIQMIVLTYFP
# HIF-2a inh conf: confirmation of HIF-2a inhibitors. shares compounds with HIF-2a inh. 786-0 RCC cells, HIF-2a luciferase reporter luminescence, overnight. inhibition, % at 18.8 µM. 56% of 1,800 active. AID 651580;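 active = mean inhibition across four replicates of at least 40 percent at the single tested concentration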
# HIF-1a cs: counter-screen for HIF-2a inhibitors: HIF-1a inhibition in MiaPaCa-2 cells; shares compounds with HIF-2a inh; MiaPaCa-2 HIF-1a luciferase reporter, desferoxamine, overnight; inhibition, % at 18.8 µM; 72% of 1,800 active;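 active = mean inhibition of the reporter signal across four replicates at the single tested dose of 50% or more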
# Starred values were filed as active, the others as inactive; ? = inconclusive; . = no result given. Sampled rows, rich in hits. Any-hit rate of the full collection: about 3.9%.
SMILES,TROY NFkB inh,HIF-2a inh,HSP90 refold inh,TWEAK-Fn14 inh,aSyn UTR inh,TRAIL sens C8,Mdm2 MdmX conf,HIF-2a inh conf,HIF-1a cs
Cc1csc(CNc2ncnc3ccc(-c4ccoc4)cc23)c1,54*,-2,.,90*,.,3,87*,.,.
O=S1(=O)CC(N2CCCC2)CN1Cc1cn(Cc2ccc(F)cc2)nn1 (stereo not drawn),-15,-4,.,5,.,-6,.,.,.
Cc1cc(=O)[nH]c(N=N/C(=N/Nc2ccccc2C)c2ccccc2)n1,-37,-28,7,-35,82*,2,84*,.,.
CCCCCc1c(-c2ccccc2F)ncn1CCc1ccccc1OC,14,-13,.,20,.,12,.,.,.
N#Cc1c(N2CCCC(O)C2)nc(N)c2c(N)nc3c(c12)CC(=O)N3C12CC3CC(CC(C3)C1)C2 (stereo not drawn),11,36,3,76*,-232,48,91*,.,.
Cc1ccccc1-n1nnnc1Sc1nnnn1-c1ccccc1,44,49*,2,88*,.,55*,104*,-15,100*
COc1ccc(N2C[C@H](CSC)[C@@H](CC(=O)Nc3ccccc3)C2=O)cc1,-9,-6,.,-45,.,-3,.,.,.
CCOc1ccc(-n2c(C)c(C(C)=O)c3cc(OC(C)=O)ccc32)cc1,42,22,7,79*,-13,-2,89*,.,.
COc1ccccc1N1C(=O)C=C(Sc2nc(C)cc(C)n2)C1=O,-2,58*,4,11,-11,-1,.,63*,-13
CC(C)N=C(NS(=O)(=O)c1ccccc1)C(Cl)(Cl)Cl,77*,84*,-2,101*,-15,-13,.,57*,35
COc1ccc(NC(=O)Nc2ccccc2C(N)=O)cc1,-60,-19,12,-20,-13,-2,.,.,.
O=C(O)c1cc(S(=O)(=O)Nc2ccc3c(c2)OCCO3)c(Cl)cc1Cl,83*,42*,3,91*,-82,-7,.,54*,71*
COc1ccc(Cn2c(SCc3cc(C)ccc3C)nc3cc(OC)c(OC)cc3c2=N)cc1,21,95*,15,-3,?,92*,103*,2,107*
CCc1nc2ccc(C(=O)NCCCn3ccnc3)cn2c1N(C)Cc1nccs1,-26,4,.,8,.,7,.,.,.
COc1ccc(C)cc1NC(=O)ON=C1CCCCC1,-6,-86,.,-19,.,-11,.,.,.
Cn1cc(C(C[N+](=O)[O-])c2ccccc2)c2ccccc21 (stereo not drawn),1,96*,-4,33,-21,39,.,5,29
CC(=O)Nc1ccccc1C,3,13,.,9,.,4,.,.,.
O=C(/C=C/[C@H]1O[C@@H](n2ccc(=O)[nH]c2=O)[C@H](O)[C@@H]1O)N1CCN(Cc2ccc(F)cc2)CC1,-3,18,.,2,.,-9,.,.,.
CC1(C)CC(=O)C2=C(C1)NC1=C(C(=O)c3ccccc31)C2c1ccc(O)cc1 (stereo not drawn),-9,44*,0,12,20,10,.,20,40
O=C1Nc2ccccc2/C1=C/c1ccccc1F,-19,-64,0,17,-23,13,.,.,.
O=C(c1cc(C2CC2)nc2ccc(Br)cc12)N1N=C(C(F)F)CC1(O)C(F)F (stereo not drawn),54*,57*,-2,20,-6,29,.,35,65*
C=CCn1c(C)cc(C(=O)CN2C(=O)c3ccccc3S2(=O)=O)c1C,88*,95*,.,104*,.,83*,74*,99*,104*
CC(C)(C)n1nc(-c2ccc(Cl)cc2)c2c(N)ncnc21,8,63*,1,-54,105*,7,.,43*,80*

# Bioassay records deposited in PubChem by several laboratories.
